From ChEMBL document CHEMBL1201862, “PubChem BioAssay data set” (2004) come the findings set out here.

In all, about 310,000 compounds went through this assay and about 11,000 (3.5%) were called active. Not shown: some 8% with an inconclusive outcome. The calls are words filed in the database; no cut-off is given here. Many of the other results were omitted from the sample, so actives are more common in it than they were.

Chain of Nuclear receptor ROR-gamma (Mus musculus) (P51450 whole entry): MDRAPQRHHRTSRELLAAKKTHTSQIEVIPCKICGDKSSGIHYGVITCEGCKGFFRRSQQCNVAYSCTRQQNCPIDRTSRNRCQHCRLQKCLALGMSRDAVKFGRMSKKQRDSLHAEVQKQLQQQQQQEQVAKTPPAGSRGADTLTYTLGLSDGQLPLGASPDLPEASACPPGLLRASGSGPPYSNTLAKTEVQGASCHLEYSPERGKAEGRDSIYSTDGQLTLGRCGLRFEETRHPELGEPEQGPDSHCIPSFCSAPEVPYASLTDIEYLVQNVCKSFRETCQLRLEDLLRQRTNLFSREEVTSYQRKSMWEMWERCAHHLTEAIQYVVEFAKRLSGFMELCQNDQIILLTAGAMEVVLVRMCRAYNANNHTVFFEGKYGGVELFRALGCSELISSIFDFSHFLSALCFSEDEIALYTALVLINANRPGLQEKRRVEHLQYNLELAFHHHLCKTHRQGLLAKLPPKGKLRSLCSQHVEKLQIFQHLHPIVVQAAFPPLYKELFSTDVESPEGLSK

This assay addresses Nuclear receptor ROR-gamma (Mus musculus) (UniProt P51450). As to the kind of experiment: VP16 counterscreen qHTS for inhibitors of ROR gamma transcriptional activity. In kind it is functional. For orientation: A counterscreen serves to expose hits that act by an unwanted route or on another target.
Regarding `Cl[Te]1(Cl)OCCO1`, the Potency is 3.55 µM (active).

In the case of `CNc1ccc2oc(C[C@@H]3OC4(CC[C@@H]3C)O[C@H](C(C)C(=O)c3ccc[nH]3)[C@H](C)C[C@H]4C)nc2c1C(=O)O` (some centres not stated), the Potency is 631 µM (active).
